AmpC detergent – AmpC beta-lactamase inhibition with detergent present; AmpC hydrolysis of nitrocefin, absorbance 480 nm, 0.01% Triton; AID 485294; P00811; 370,000 tested, 0.041% active; Potency, µM (series often up to 114 µM), inactives show at the highest dose activity change, negative = inhibition, hits mostly inhibitors;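 also: potency is read from the fitted curve at half-maximal effect; 0% = no-compound wells and -100% = no-enzyme wells; nearly all actives have a fitted effect of over 25% in size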
Target sequence (P00811 whole entry, looked up): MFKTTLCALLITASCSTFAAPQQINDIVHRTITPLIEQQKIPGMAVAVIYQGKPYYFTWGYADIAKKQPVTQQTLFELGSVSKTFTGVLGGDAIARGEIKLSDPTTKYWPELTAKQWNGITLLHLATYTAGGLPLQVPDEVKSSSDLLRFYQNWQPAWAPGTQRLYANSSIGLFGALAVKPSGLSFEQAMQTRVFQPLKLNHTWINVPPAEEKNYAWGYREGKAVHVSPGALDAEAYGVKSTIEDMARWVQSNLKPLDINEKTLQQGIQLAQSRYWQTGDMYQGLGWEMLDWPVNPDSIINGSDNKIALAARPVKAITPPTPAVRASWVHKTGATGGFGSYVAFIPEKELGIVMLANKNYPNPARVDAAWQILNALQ
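20 mM phosphate pH 7.0 + 0.01% (detergent screen) or 0.0001% Triton X-100; 5.3 nM AmpC reagent; cpd preinc 15 min RT; nitrocefin (800 uM stock) to start; A480 q20 s × 4 min; Activity was normalised to no-enzyme and no-compound control wells.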
NS1 function inh – influenza NS1 inhibition; 270,000 tested, 0.4% active; Potency, µM (titrated, usually from 46.1 µM), without a hit: at the top dose activity, positive = more growth; calls by dose curve; also: potency is read from the fitted curve at half-maximal effect; actives are rising curves; nearly all actives have a fitted effect of over 50% in size
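Compounds were scored for reversing the slow growth caused by influenza A NS1 in S. cerevisiae, measured by optical density at 600 nm. Assay medium contained 2% galactose at pH 6.0; NS1-free yeast of the same strain were the positive control.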
Cycloheximide cs – counter-screen hit for Shiga toxin inhibitors, cycloheximide; cell reporter, cycloheximide protein synthesis inhibition counterscreen; max response, %; 300,000 tested, 12% active; in the data active = max response mostly above about 13%, no sharp cut-off; inactive = mostly below about 14%; also: read at 38.3 µM for the half of the compounds with a filed dose; 0% is about no effect
Shiga toxin inh – blocks Shiga toxin action in Vero cells. Vero cells, Shiga toxin protein synthesis inhibition reporter. inhibition, % at 38.7 µM. 290,000 tested, 9.2% active; in the data active = inhibition mostly above about 28%, no sharp cut-off; inactive = mostly below about 43%; also: 0% is about no effect
AmpC no deterg – blocks E. coli AmpC beta-lactamase in detergent-free assay. P00811. 330,000 tested, 0.52% active. AmpC nitrocefin hydrolysis, absorbance 480 nm, 0.0001% Triton. Potency, µM (highest dose often 57.1 µM), for the others: top-dose activity change, negative = inhibition, actives largely listed as inhibitors;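 also: potency is read from the fitted curve at half-maximal effect; plate controls were no compound for no effect and no enzyme for full effect; nearly all actives have a fitted effect of over 20% in size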
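20 mM phosphate pH 7.0 + 0.01% (detergent screen) or 0.0001% Triton X-100; 5.3 nM AmpC reagent; cpd preinc 15 min RT; nitrocefin (800 uM stock) to start; A480 q20 s × 4 min; Activity was normalised to no-enzyme and no-compound control wells.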
The depositor's hits bear a star; u = inconclusive; x = no result given; ! = not confirmed by another sample; [ ] = remark or other dose. This is one part of a sample in which hits are shown more often than they occur. Unless noted, calls follow the shape of the dose curve; as a rule, active = well fitted curve in the direction sought with a large enough effect; inconclusive = small, poorly fitted or top-dose-only effect, or another doubt; inactive = no such curve, though single readings can be large; an effect the other way counts as inactive or inconclusive.

SMILES	AmpC detergent	NS1 function inh	Cycloheximide cs	Shiga toxin inh	AmpC no deterg
CCCC(=O)c1cc2ccccc2oc1=O	-1%	-12%	12	9	-2%
O=C(Nc1cccc(-c2cn3ccccc3n2)c1)C1CC1	3%	-2%	35*	46*	-15%
Cc1ccc(CNC(=O)CN(c2ccc(C(C)C)cc2)S(=O)(=O)c2c(C)n[nH]c2C)cc1	-6%	x	x	x	x
CCC(Sc1nnc(C)n2c1cc1occc12)C(=O)Nc1ccccc1F (stereo not given)	3%	x	x	x	x
Nc1cc(N)nc(SCCOc2ccccc2F)n1	-2%	1%	70*	121*	-33%
COC(=O)N/N=C/c1ccc(-c2cccc(Cl)c2)o1	2%	-44%	33*	55*	-11%
O=C(Nc1ccc(O)c2c(=O)cc(-c3ccccc3Cl)oc12)c1ccc(F)cc1	0%	8%	88*!	100*!	-18%
CCCC(=O)N(c1ccc2oc(-c3ccccc3)c(C(=O)OCC)c2c1)S(=O)(=O)c1ccc(C)cc1	16%	x	x	x	x
COC(=O)C(C)Oc1ccc(-c2nccc(-c3ccccn3)n2)cc1 (stereo not given)	-13%	-6%	16*	23	64%
O=C(CSc1ccc(-c2ccc(F)cc2)nn1)NCC1CCCO1 (stereo not given)	1%	x	7	5	4%
O=C(CCS(=O)(=O)c1ccccc1)N1CCN(c2ccc(F)cc2)CC1	-2%	7%	52*	71*	35%
COc1ccc(-c2cn3cccnc3n2)cc1Br	-7%	-31%	15*	99*	-14%
COc1cc(CNc2ccc(N3CCCC3)cc2)ccc1OCc1ccccc1F	u	-15%	64*	173*	-27%
O=C(Nc1cccnc1)c1cc(-c2ccc(Cl)c(Cl)c2)on1	2%	-6%	21*	47*	-18%
O=C(NCCc1ccccc1)C(=O)c1c[nH]c2ccccc12	-3%	14%	40*	61*	-33%
CCCCc1ccc(-n2nc3cc(Cl)c(NC(=O)c4ccc(OC)cc4)cc3n2)cc1	-2%	x	x	x	x
CCO[C@H]1OC(C(=O)Nc2ccccc2)=C[C@@H](C)[C@@H]1CCCO	5%	4%	11*	6	-2%
O=C(CNS(=O)(=O)c1ccc(Br)cc1)Nc1ccc2c(c1)OCCO2	-2%	-9%	-1	-11	-35%
COc1ccc(/C=C2/C(=N)N3N=C(CC(=O)N4CCCC4)SC3=NC2=O)cc1OC	u	5%	-4	-6	-28%
CC1CCCN(C(=O)COc2ccc3c(c2)OCO3)C1 (stereo not given)	4%	8%	48*	64*	3%
O=C(NC(=S)N1CCOCC1)c1cc2ccccc2o1	4%	9%	12*	70*	-21%
CC(C)CSc1nc2ccccc2[nH]1	-4%	x	45*	94*	-8%
Cc1ccc(S(=O)(=O)N2CCOC23CCN(C(=O)C(=O)NCCC(C)C)CC3)cc1	-20%	x	x	x	61%
Cn1c(SCC(=O)c2ccc3c(c2)OCCO3)nnc1C(F)(F)F	0%	0%	22*	34	-1%
Cc1ccc(NC(=O)/C(=C\c2ccccc2)NC(=O)/C=C/c2ccccc2)cc1	-8%	u	5	4	-29%
SMILES	AmpC detergent	NS1 function inh	Cycloheximide cs	Shiga toxin inh	AmpC no deterg
CC(C)(C)c1ccc(OCC(=O)NC(Cc2c[nH]c3ccccc23)C(=O)O)cc1 (stereo not given)	-9%	x	x	x	x
Cc1[nH]n(-c2ccc(Br)cc2)c(=O)c1/C=N/NC(=O)c1ccccc1	1%	-19%	28*	92*	-19%
Cc1ccc2nc(C)cc(N/N=C/c3cccnc3)c2c1	0%	3%	-5	20	-20%
O=C(CCSc1ccccc1)N1CCN(C(=O)c2ccco2)CC1	10%	-15%	35*	99*	7%
CCCN(CCC)S(=O)(=O)c1ccc(NC(=O)Cc2cccs2)cc1	u	-7%	1	16	-36%
CCC(C)(C)NC(=O)CN(C(=O)CCC(=O)Nc1nccs1)c1ccc2c(c1)OCCO2	5%	23%	51*	57*	-12%
CCC(=O)Nc1cccc(-c2cn3ccccc3n2)c1	u	-6%	18*	45*	-21%
Cc1ccccc1CN1CCC(CNC(=O)C2CCCN(c3ncnc4c3nc3n4CCCCC3)C2)CC1 (stereo not given)	-1%	12%	7	-12	137%
O=C(Nc1cccnc1)c1ccccc1Oc1ccccc1	8%	6%	3	-14	-1%
Cn1ncc2c(N3CCN(c4ccccc4F)CC3)ncnc21	-2%	-7%	13*	7	23%
CCS(=O)(=O)N1CCc2cc(C(=O)NCCc3ccc(OC)c(OC)c3)ccc21	2%	x	x	x	x
CCOC(=O)C1CCN(c2ncnc3c2cnn3-c2ccc(Cl)cc2)CC1	-14%	-6%	-2	8	51%
O=C(CCS(=O)(=O)c1ccc(F)cc1)N1CCN(c2ccccc2)CC1	-12%	x	x	x	-5%
C/C(N)=C(/C#N)C(=O)CSc1nc2ccccc2[nH]1	1%	5%	35*	67*	-24%
CCOC(=O)c1[nH]c2ccccc2c1NC(=O)c1ccc(Br)cc1	9%	x	x	x	x
COc1cc(C(C)=O)ccc1Oc1ncnc2c1cnn2-c1ccc(F)cc1	5%	-8%	54*	106*	-19%
O=C(O)[C@H]1CCCC[C@@H]1C(=O)Nc1nc2ccccc2[nH]1	x	-9%	x	x	x
CC(=O)c1cccc(NC(=S)NC(=O)c2ccccc2)c1	-10%	6%	46*	103*	-25%
CCC(Cn1nnc2ccccc2c1=O)NC(=O)Nc1cc(Cl)ccc1OC (stereo not given)	23%	x	x	x	x
CCOC(=O)c1ccccc1NC(=O)COC(=O)Cc1ccccc1F	-14%	x	x	x	-10%
CC1(C)O[C@@H]2[C@H](O1)[C@@H](CO)O[C@H]2n1ccc(=O)[nH]c1=O	4%	x	x	x	-3%
Cc1ccc(NC(=O)/C(CN(C)C)=N\O)cc1	u	-6%	27*	62*	-13%
O=C(Nc1ccccc1)C1=C[C@H](C2CCCCC2)C[C@H](OCc2ccc(CO)cc2)O1	3%	15%	43*	55*	0%

High-throughput results deposited in PubChem BioAssay by National Center for Advancing Translational Sciences (NCATS).
